Bioassay records as filed in PubChem.
In the library only some 3.3% were active in any assay of this set; here they are far more common.
NRP1-CendR mod = modulators of CendR peptide binding to human neuropilin-1 | 360,000 tested, 0.85% active | AID 602438 | inhibition, % at 25 µM | FAM-RPARPAR peptide binding to NRP-1, fluorescence polarization | O14786;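 active means inhibition or corrected inhibition above about 18%, plus a signal ratio from 0.5 to 1.5, limit read from the data, passing the limit was not always enough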
Rpn11 block = inhibitors of human proteasome Rpn11; O00487; human 26S proteasome, Ub4-pepOG fluorescence polarization; 20S core pre-blocked with epoxomicin; inhibition, % at 20 µM; 360,000 tested, 0.59% active;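 active means inhibition at 20 µM, scaled to each plate's controls, above about 33%, limit read from the data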
Target sequence (O00487 whole entry, looked up): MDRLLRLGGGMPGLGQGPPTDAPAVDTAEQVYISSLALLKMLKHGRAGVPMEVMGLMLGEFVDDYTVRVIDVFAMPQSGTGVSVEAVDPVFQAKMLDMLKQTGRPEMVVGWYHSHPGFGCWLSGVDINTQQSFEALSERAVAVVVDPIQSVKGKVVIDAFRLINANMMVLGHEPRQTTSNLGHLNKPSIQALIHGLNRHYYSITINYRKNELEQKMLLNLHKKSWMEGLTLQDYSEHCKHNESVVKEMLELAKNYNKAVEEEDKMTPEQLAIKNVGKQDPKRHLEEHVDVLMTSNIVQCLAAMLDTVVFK
CTSL1 counter = blocks F. hepatica cathepsin L1 in PFM18AAP counter-screen; inhibition, % at 5.96 µM; AID 1906; recombinant F. hepatica cathepsin L1, Z-Leu-Arg-MCA fluorescence; 300,000 tested, 0.49% active;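 active means inhibition above the mean of all tested compounds plus 3 SD, set per screening campaign, cut at about 17% in these data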;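 further: 0% = plate median of test compound wells and 100% = 1 µM Z-Phe-Ala-diazomethylketone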
HNF4A DNA FP = change in binding of human HNF4 alpha to DNA. P41235. HNF4a-FITC DNA binding, fluorescence polarization, 1 h. activity change, % at 10 µM. 360,000 tested, 0.3% active. AID 1224865; in the data active means activity change above about 30%, passing the limit was not always enough
TPT1 inhibitor = inhibitors of Candida albicans tRNA 2'-phosphotransferase TPT1; recombinant caTPT1, FP RNA substrate dephosphorylation; inhibition, % at 5 µM; 300,000 tested, 0.81% active; AID 1962;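 active means inhibition above the mean of all tested compounds plus 3 SD, set per screening campaign, cut at about 24% in these data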;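 further: plate controls were DMSO alone for no effect and ferristatin control at 100 nM for full effect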
PHOSPHO1 block = blocks human PHOSPHO1 phosphatase activity; 290,000 tested, 1.1% active; Q8TCT1; inhibition, % at 13.3 µM; recombinant PHOSPHO1, absorbance phosphatase assay; in the data active means inhibition above about 60%
An asterisk follows results filed as active; . = not tested or not shown.

SMILES	NRP1-CendR mod	Rpn11 block	CTSL1 counter	HNF4A DNA FP	TPT1 inhibitor	PHOSPHO1 block
Cc1ccc(C(=O)Nc2ccc(N3CCCCC3)cc2)cc1	-3.3	-0.7	.	-4.6	.	.
CCCNC(=S)Nc1ccc(Nc2ccccc2)cc1	10.5	-0.8	2.9	-2.8	1.6	21.8
O=C(C1=C(O)C(=O)N(CCN2CCOCC2)C1c1cccc([N+](=O)[O-])c1)c1cccs1 (centres undefined)	5.6	9.4	0.8	-0.9	-2.3	-4.7
CCn1c(-c2cc(-c3ccccc3)sc2N)n[nH]c1=S	7.7	3.3	-0.5	-3.5	-3.0	76.8*
CC(C)Oc1ccc(C(=O)Nc2ccc(N3CCCCC3)cc2)cc1	-1.6	3.6	-2.1	82.4*	-2.6	17.3
Cc1ccc(C(=O)NCC(=O)Nc2ccccc2C)o1	23.2*	4.2	.	4.9	.	.
COc1cccc(/C=C(/C#N)c2ccc(F)cc2)c1OCc1cccc(C(=O)O)c1	-9.6	-0.1	-0.4	-2.0	-0.3	0.3
CCOc1ccccc1NC(=O)c1cccc(S(=O)(=O)N(Cc2ccccc2)c2ccccc2OC)c1	30.2*	-0.2	-1.6	5.2	-3.4	3.0
Cc1cc(NC(=O)CSc2nc(N)c(NC(=O)c3ccc(F)c(F)c3)c(=O)[nH]2)no1	22.6*	0.1	1.0	-1.5	-2.2	21.8
O=C(NNC(=O)C(c1ccccc1)c1ccccc1)c1cccs1	-8.2	-1.1	-0.6	-0.9	-4.5	-10.0
NS(=O)(=O)c1ccc(Oc2ccc(S(N)(=O)=O)cc2)cc1	10.2	-5.1	16.9*	-0.5	3.6	61.5*
Cc1ccc(C(=O)NCc2ccccc2)cc1Br	2.7	2.3	-1.1	-1.0	3.5	-5.7
CC(=O)c1sc2nc(-c3ccco3)ccc2c1N	-22.2	-4.7	8.4	-21.9	0.7	-4.5
CCn1c(C)nnc1SCC(=O)NC1CCCCCC1	27.3*	-2.8	0.7	4.8	-0.4	-0.6
CCN1C(=O)[C@H]2[C@@H](c3ccc(-c4ccc(F)cc4)c(OC)c3)N[C@@](CC(C)C)(C(=O)OC)[C@H]2C1=O	.	.	-2.0	.	-4.3	.
O=C1/C(=N\S(=O)(=O)c2cccs2)C([n+]2ccccc2)=C([O-])c2ccccc21	124.0	4.3	25.5*	0.8	0.9	14.9
O=C(O)c1ccc(Cn2cc(C(F)(F)F)ccc2=O)cc1	-3.5	-5.4	-3.1	1.5	0.8	11.4
O=C(CSc1nnc(CNC(=O)C23CC4CC(CC(C4)C2)C3)n1-c1ccccc1)Nc1ccc(F)cc1	27.3*	-3.7	5.0	-3.5	-1.2	-11.7
COC(=O)CN1C(=O)COc2ccc(Cl)cc21	-9.6	5.4	4.5	1.0	-1.9	-20.9
CC(=O)Nc1ccc(NS(=O)(=O)c2ccc(-c3cnc(C4CC4)o3)cc2)cc1	1.5	-4.4	4.4	-1.7	-2.7	26.1
Cc1cccc(OCCCC(=O)NC(C)C)c1	22.2	-5.5	0.0	3.1	-2.9	34.3
Cn1cc(CN2CCC(Oc3ccc(C(=O)N4CCCC4)cc3)CC2)cn1	-0.9	-5.4	1.3	1.0	-1.0	24.2
O=C(c1ccco1)N1CCN(/C(=N/S(=O)(=O)c2cccs2)c2ccccc2Cl)CC1	27.3*	-5.1	0.3	-0.2	-2.8	33.4
Cc1ccc(NC(=O)COC(=O)CCc2c(C)nc3ncnn3c2C)cc1C	24.5*	-9.2	.	-0.9	.	.
COc1ccc(C(=O)NNC(=O)c2ccc(C)cc2)cc1S(=O)(=O)N1CCCC1	-0.3	0.9	1.7	1.9	0.6	32.5
SMILES	NRP1-CendR mod	Rpn11 block	CTSL1 counter	HNF4A DNA FP	TPT1 inhibitor	PHOSPHO1 block
CCOc1c2ccc(C(=O)NCc3ccc4c(c3)OCO4)cc2nn1CCOC	18.0*	-8.9	1.5	1.9	-2.9	8.0
CCCCN(C(=O)CSc1ncnc2sccc12)c1c(N)n(Cc2ccccc2)c(=O)[nH]c1=O	-19.1	3.6	.	0.3	.	.
CCN(CC(=O)NCc1cccs1)S(=O)(=O)c1ccc(C(C)C)cc1	31.6*	3.8	3.3	3.2	-3.4	5.5
NC(=S)N/N=C/c1cn(-c2ccccc2)nc1-c1cccnc1	-49.3	1.8	25.4*	-1.5	-1.0	12.1
O=C(O)c1ccc(/C=C2\CCCc3c2nc2ccccc2c3C(=O)O)cc1	-11.1	-1.2	0.8	4.0	-5.4	30.4
O=C(Nc1cc(-c2ccccc2)[nH]n1)c1ccccc1	25.1*	-4.5	-5.4	4.3	-2.9	21.9
